Compound activity: PubChem BioAssay, several laboratories
The list is not random: actives were taken first. Their share in the collection is about 27%.
sEH inhibitor – soluble epoxide hydrolase inhibitors, primary screen, biochemical, human sEH. Bifunctional epoxide hydrolase 2 (Homo sapiens), P34913. recombinant human sEH enzymatic activity assay. inhibition, % at 2 µM. 91,000 compounds, 0.34% hits; in the data active means inhibition above about 80%
CYP2C9 inhib – blockers of cytochrome P450 2C9 activity – biochemical, luminescence, ADME assay, primary screen | 96,000 compounds, 20% hits | inhibition, % at 5 µM | P11712 | CYP2C9 Supersomes, luciferin-H conversion | AID 777, 2007;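 active means blocking of liver enzyme CYP2C9 beyond about 50% at 5 µM, limit read from the data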
Target sequence (P11712 whole entry, looked up): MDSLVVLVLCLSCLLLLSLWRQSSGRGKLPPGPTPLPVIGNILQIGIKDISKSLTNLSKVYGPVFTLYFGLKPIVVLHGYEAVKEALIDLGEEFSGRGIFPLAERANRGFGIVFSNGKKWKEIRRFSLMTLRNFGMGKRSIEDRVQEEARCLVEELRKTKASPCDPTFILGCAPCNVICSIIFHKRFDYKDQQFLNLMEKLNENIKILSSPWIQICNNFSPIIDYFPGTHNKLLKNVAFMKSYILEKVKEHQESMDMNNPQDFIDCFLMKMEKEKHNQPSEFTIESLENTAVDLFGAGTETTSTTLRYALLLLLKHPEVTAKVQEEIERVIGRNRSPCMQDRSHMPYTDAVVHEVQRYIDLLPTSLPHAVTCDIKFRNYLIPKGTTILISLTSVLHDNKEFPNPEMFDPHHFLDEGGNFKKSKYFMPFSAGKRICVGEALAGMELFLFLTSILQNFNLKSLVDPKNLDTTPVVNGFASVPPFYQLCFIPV
sEH activator – soluble epoxide hydrolase activators, primary screen, biochemical, human sEH. 91,000 compounds, 0.04% hits. activation, % at 2 µM. purified human sEH enzymatic activity, activator screen. Bifunctional epoxide hydrolase 2 (Homo sapiens), P34913; in the data active means activation above about 37%
CYP2C19 inhib – blockers of cytochrome P450 2C19 activity – biochemical, luminescence, ADME assay, primary screen | P33261 | CYP2C19 Supersomes, luciferin-H EGE luminescence, 30 min | inhibition, % at 5 µM | 96,000 compounds, 21% hits;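 active means CYP2C19 inhibition above a set limit at 5 µM in the primary screen, cut at about 50% in these data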;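 further: plate controls were negative control wells for no effect and 2.5 mM tranylcypromine positive control for full effect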
CYP2C9 act – human CYP2C9 activators, primary screen, biochemical, luminescence. Cytochrome P450 2C9 (Homo sapiens), P11712. recombinant CYP2C9, luciferin-H conversion; stronger effect = higher value; factor 1 = untreated enzyme, 0 = blocked. activation factor at 5 µM. 96,000 compounds, 1.4% hits. AID 1024, 2008;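 active means activation factor of 2 or more for CYP2C9 at a 5 µM dose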;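 further: 0 = sulfaphenazole-blocked wells and 1 = vehicle-only wells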
CYP2C19 activ – human CYP2C19 activators, primary screen, biochemical, luminescence | 96,000 tested, under 10 active | AID 1025, 2008 | Cytochrome P450 2C19 (Homo sapiens), P33261 | recombinant CYP2C19, luciferin-H EGE luminescence; stronger effect = higher value; 0 = fully inhibited enzyme, 1 = untreated enzyme | activation factor at 5 µM;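 active means activation factor of at least 2 at 5 µM in the primary screen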;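 further: 0 = wells with 2.5 mM tranylcypromine and 1 = vehicle-only wells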
* marks the source's active call; other numbers are inactive results; . = not tested or not shown.

SMILES	sEH inhibitor	CYP2C9 inhib	sEH activator	CYP2C19 inhib	CYP2C9 act	CYP2C19 activ
CCOC(=O)C1=C(C)OC(N)=C(C(=O)OCC)C1c1cccnc1 (stereo unspecified)	-15.1	96.0*	17.5	92.5*	0	0.1
O=C1CC(c2ccc(F)cc2)CC(O)=C1C1NCCc2ccccc21 (stereo unspecified)	-7.6	2.0	8.1	-7.3	1	1.1
COc1ccc(-c2cc(C3CC3)nc3sc(C#N)c(N)c23)cc1	-18.9	58.8*	22.2	57.2*	0.4	0.4
O=C(O)c1cc(S(=O)(=O)N2CCOCC2)c(Sc2ccccn2)cc1Sc1ccccn1	.	22.2	.	4.8	0.8	1
CCC(=O)N1CCc2cc(S(=O)(=O)CCC(=O)Nc3c(C)n(C)n(-c4ccccc4)c3=O)ccc21	11.2	.	-10.6	.	.	.
Cc1onc(-c2ccccc2Cl)c1C(=O)OCn1nnc2ccccc2c1=O	11.7	3.9	-9.2	33.4	1	0.7
CCn1cc(Br)c(C(=O)Nc2ccc(F)c(Cl)c2)n1	.	75.0*	.	92.5*	0.3	0.1
Cc1nn(Cc2ccccc2)c2c1C(c1ccncc1)C(C#N)=C(N)O2 (stereo unspecified)	.	99.5*	.	91.5*	0	0.1
COc1cc(-c2cc(C(=O)N3CCN(c4ccccn4)CC3)c3ccccc3n2)cc(OC)c1OC	-0.1	.	-1.6	.	.	.
O=C(CSc1ccccn1)N1CCN(c2cccc(Cl)c2)CC1	6.8	35.9	-4.8	72.4*	0.6	0.3
CCOC(=O)C1=C(C)NC(C)=C(C(=O)OCC)C1c1cc2ccc(C)cc2[nH]c1=O	14.3	53.5*	-16.1	25.1	0.5	0.7
Cc1c(CCO)c(=O)[nH]n1C(=O)c1ccc(F)cc1	-3.9	74.3*	4.5	27.6	0.3	0.7
COc1ccc(S(=O)(=O)c2ccc(O)cc2)cc1	-7.2	-182.9	4.1	70.9*	2.8*	0.3
Cn1c(-c2ccc(-c3ccccc3)cc2)c[nH]c1=S	7.3	64.0*	-6.8	88.7*	0.4	0.1
S=c1[nH]nc(C2CCCCC2)n1/N=C/c1cccs1	-0.1	10.9	-0.2	20.4	0.9	0.8
CCC(=O)Nc1ccc(NC(=O)C23CC4CC(CC(C4)C2)C3)cn1	1.6	5.7	-3.2	3.2	0.9	1
Cn1c(CNc2nc(-c3ccccc3)cs2)nnc1SCC(=O)N1CCc2ccccc21	13.8	33.0	-9.2	36.7	0.7	0.6
CCOc1ccc2[nH]c(=O)c(CN(CCOC)C(=O)N3CCOCC3)cc2c1	-5.1	4.8	6.7	-1.1	1	1
COc1ccc(OC2C(=O)N(Cc3ccc(F)cc3)C2c2ccc(OC)c(OC)c2)cc1 (stereo unspecified)	-4.0	59.6*	7.3	72.5*	0.4	0.3
N#CC1=C(SCc2ccccc2)NC(=O)CC1c1cccc(O)c1 (stereo unspecified)	.	61.9*	.	78.2*	0.4	0.2
COc1ccc(S(=O)(=O)N(C)CC(=O)Nc2ccccc2SC)cc1	-22.8	-6.6	22.2	98.0*	1.1	0
COc1ccc(-c2csc(NC(=O)CC(C)C)n2)cc1	-6.3	.	6.3	.	.	.
COc1ccc(CN(C#N)c2nc(SC)nc(N(C)C)n2)cc1	.	-40.5	.	88.9*	1.4	0.1
COc1ccc(OC)c(NC(=O)C(CC(C)C)NC(=O)C2CCCCC2)c1 (stereo unspecified)	.	-3.8	.	4.1	1	1
C/C=C(\CS(=O)(=O)c1ccccc1)S(=O)(=O)c1ccccc1	1.5	29.8	2.1	87.2*	0.7	0.1
SMILES	sEH inhibitor	CYP2C9 inhib	sEH activator	CYP2C19 inhib	CYP2C9 act	CYP2C19 activ
O=S(=O)(c1ccc(F)cc1)N1CN(Cc2ccco2)c2nc3ccccc3nc21	7.1	59.9*	-4.6	82.2*	0.4	0.2
CC(C)NC(=O)C12CC3CC(C1)CC(n1cnc(Cl)n1)(C3)C2	6.8	10.6	-5.3	15.7	0.9	0.8
Cc1cc(NC(=O)c2oc3ccccc3c2C)ccc1-n1cnnn1	5.8	77.3*	-4.5	43.1	0.2	0.6
CCN(CC)CCNC(=O)c1cc2c(-c3ccc(Cl)cc3)nn(C)c2s1	0.1	18.3	-1.4	18.2	0.8	0.8
Nc1ccccc1-c1nnc(-c2ccc(-c3ccccc3)cc2)o1	-8.5	40.4	10.0	20.3	0.6	0.8
O=S(=O)(c1ccccc1)N1CCN(S(=O)(=O)c2ccccc2)C1	-0.2	66.9*	-1.8	93.9*	0.3	0.1
CCOc1ccc(-c2nc(-c3ccccc3C)no2)cc1	-6.6	-27.0	4.3	25.8	1.3	0.7
O=C(CSc1nc(Nc2ccccc2)nc(N2CCOCC2)n1)N1CCCC1	-5.7	24.7	3.5	3.5	0.8	1
O=C1Nc2cc(C(=O)N3CCN(Cc4ccccc4)CC3)ccc2SC1N1CCOCC1 (stereo unspecified)	-7.7	21.8	4.9	12.4	0.8	0.9
COc1ccc([N+](=O)[O-])cc1NC1CCCCC1	6.0	10.1	-4.0	4.5	0.9	1
COc1ccc(-n2c(SCC(=O)Nc3ccccc3)nnc2-c2ccc(NS(=O)(=O)c3ccc(C)cc3)cc2)cc1	0.6	-1.4	-2.6	2.7	1	1
CCN(C1CCCCC1)S(=O)(=O)c1ccc(S(=O)(=O)N2CCN(CCC#N)CC2)cc1	0.3	47.0	-0.3	42.7	0.5	0.6
CCc1nn(C(C)C(=O)Nc2cccc(C)c2C)c(=O)c2cc3occc3n12 (stereo unspecified)	.	66.4*	.	70.6*	0.3	0.3
O=C(O)C1NCCc2ccccc21 (stereo unspecified)	6.8	74.0*	-5.6	31.7	0.3	0.7
Cc1oc(-c2ccccc2)nc1Cn1cccc1C1=NC(c2ccccc2)CO1 (stereo unspecified)	.	82.0*	.	84.2*	0.2	0.2
COc1ccc(S(=O)(=O)N(C)CC(=O)Nc2cccc(C(C)=O)c2)cc1C	13.1	-30.1	-11.9	46.7	1.3	0.5
CCn1c(C)c(/C=N/Nc2nc3ccccc3s2)c2ccccc21	0.9	3.8	-1.4	16.7	1	0.8
COc1cc(C(=O)NCc2cn3cccc(C)c3n2)cc(OC)c1OC	10.7	47.8	-11.4	40.4	0.5	0.6
O=C(Nc1ccccc1)N1CCC(C(=O)N(Cc2ccco2)Cc2cccs2)CC1	1.3	30.3	-4.4	17.8	0.7	0.8
CCCNC(=O)C1CC(=O)N(c2ccc(OCC(=O)Nc3cc(C)cc(C)c3)cc2)C1 (stereo unspecified)	.	19.1	.	-14.1	0.8	1.1
COC(=O)c1[nH]c2ccc(Cl)cc2c1NC(=O)Oc1ccccc1	-5.7	0.3	6.6	-2.2	1	1
Cc1ccccc1Nc1nc(CSc2nnc(-c3ccoc3C)n2C)cs1	-2.0	87.8*	3.7	85.5*	0.1	0.1
O=C(NC1=NCCS1)c1cccc(S(=O)(=O)N2CCCCC2)c1	.	5.6	.	45.3	0.9	0.5
Cc1ccc(C)c(N2CCN(C(=O)Cn3c(=O)[nH]c4ccsc4c3=O)CC2)c1	-10.0	52.8*	9.5	34.8	0.5	0.7
O=C(NC1CCCCC1)c1noc2c1CCCCC2	.	20.4	.	94.3*	0.8	0.1
